# Measured values: ChEMBL document CHEMBL1157539, “Thousands of chemical starting points for antimalarial lead identification” (Nature, 2010)
# Columns and labels:
# Type in all cases: functional
# Plasmodium falciparum [1] = experiment: GSK_TCMDC: Inhibition of Plasmodium falciparum 3D7 in whole red blood cells, using parasite LDH activity as an index of growth. Test compounds present at 2uM
# Plasmodium falciparum [2] = experiment: GSK_TCMDC: Inhibition of Plasmodium falciparum Dd2 in whole red blood cells, using parasite LDH activity as an index of growth. Test compounds present at 2uM
# HepG2 = experiment: GSK_TCMDC: Percent inhibition of human HepG2 cell line. Test compounds present at 10uM.
structure (smiles),measurement,setting,value
CC(C)=CC1C(C(=O)n2c(=N)[nH]c3ccccc32)C1(C)C (stereo not drawn),Inhibition,Plasmodium falciparum [1],99%
same,Inhibition,Plasmodium falciparum [2],3%
same,Inhibition,HepG2,16%
Cc1cc(NCCCCCCNc2cc(C)nc3c(C)cccc23)c2cccc(C)c2n1.Cl,Inhibition,Plasmodium falciparum [1],100%
same,Inhibition,Plasmodium falciparum [2],9%
same,Inhibition,HepG2,23%
Nc1nc(N)c2c(Cl)c(CNc3cccc(C(=O)O)c3)ccc2n1,Inhibition,Plasmodium falciparum [1],93%
same,Inhibition,Plasmodium falciparum [2],97%
same,Inhibition,HepG2,69%
CCOc1ccc(-c2nonc2NC(=O)c2ccccc2F)cc1OCC,Inhibition,Plasmodium falciparum [1],90%
same,Inhibition,Plasmodium falciparum [2],100%
same,Inhibition,HepG2,0%
O=C(NCCN1CCCCC1)c1cccc(Nc2nccc(Nc3ccc(Oc4ccccc4)cc3)n2)c1,Inhibition,Plasmodium falciparum [1],99%
same,Inhibition,Plasmodium falciparum [2],86%
same,Inhibition,HepG2,50%
CC(=O)Nc1ccc(Nc2c3ccccc3nc3ccccc23)cc1,Inhibition,Plasmodium falciparum [1],89%
same,Inhibition,Plasmodium falciparum [2],62%
same,Inhibition,HepG2,41%
COc1ccc(-c2cccc(NC(=O)c3ccc(Cl)cc3)c2)cc1CN1CCC(O)CC1.O=C(O)C(F)(F)F,Inhibition,Plasmodium falciparum [1],100%
same,Inhibition,Plasmodium falciparum [2],43%
same,Inhibition,HepG2,51%
COc1cc(F)c2ncc(Cl)c(CCN3CCC(NCc4ccc5c(c4)NC(=O)CS5)CC3)c2c1.Cl,Inhibition,Plasmodium falciparum [1],100%
same,Inhibition,Plasmodium falciparum [2],85%
same,Inhibition,HepG2,27%
Oc1cccc(-c2nc(-c3cccc(I)c3)c(-c3ccc(-c4nc(-c5cccc(O)c5)[nH]c4-c4cccc(I)c4)cc3)[nH]2)c1,Inhibition,Plasmodium falciparum [1],96%
same,Inhibition,Plasmodium falciparum [2],66%
same,Inhibition,HepG2,0%
N#Cc1ccc2c(c1)CN(C1CCC(NC(=O)c3cc(-c4ccc(Cl)cc4)cs3)CC1)CCC2 (stereo not drawn),Inhibition,Plasmodium falciparum [1],100%
same,Inhibition,Plasmodium falciparum [2],99%
same,Inhibition,HepG2,36%
CCCCc1cc(N2CCC(NC(C)=O)C2)nc(Nc2ccc(C)cc2)n1 (stereo not drawn),Inhibition,Plasmodium falciparum [1],95%
same,Inhibition,Plasmodium falciparum [2],1%
same,Inhibition,HepG2,2%
Fc1ccc(Nc2ccnc3cc(-c4cccc(CN5CCCCC5)c4)ccc23)c(Cl)c1,Inhibition,Plasmodium falciparum [1],91%
same,Inhibition,Plasmodium falciparum [2],58%
same,Inhibition,HepG2,3%
CC(C)C[C@@H](C(=O)N[C@@H](CCCCNC(=O)OCc1ccccc1)C(=O)Nc1nccs1)[C@H](C)N(O)C=O,Inhibition,Plasmodium falciparum [1],99%
same,Inhibition,Plasmodium falciparum [2],98%
same,Inhibition,HepG2,0%
COc1cc(F)c2ncc(Cl)c([C@H](O)CN3CCC(NCc4cc5c(cn4)OCCO5)CC3)c2c1.Cl,Inhibition,Plasmodium falciparum [1],100%
same,Inhibition,Plasmodium falciparum [2],49%
same,Inhibition,HepG2,10%
Fc1cccc(-c2ccc3c(c2)CC(NCc2c[nH]c4cnccc24)C3)c1 (stereo not drawn),Inhibition,Plasmodium falciparum [1],100%
same,Inhibition,Plasmodium falciparum [2],68%
same,Inhibition,HepG2,24%
O=C(N[C@@H](Cc1ccccc1)C(=O)NC1CCCCC1)c1ccc(O)c(-c2cccc(C(F)(F)F)c2)c1,Inhibition,Plasmodium falciparum [1],96%
same,Inhibition,Plasmodium falciparum [2],36%
same,Inhibition,HepG2,11%
COc1ccc(C(=O)COc2cccc(/C=C/C(=O)O)c2)cc1OC,Inhibition,Plasmodium falciparum [1],84%
same,Inhibition,Plasmodium falciparum [2],28%
same,Inhibition,HepG2,44%
COc1ccc2ncc(F)c(NC(=O)C3CCC(NCc4cc5cc(F)cc(F)c5[nH]4)CC3)c2n1.Cl (stereo not drawn),Inhibition,Plasmodium falciparum [1],95%
same,Inhibition,Plasmodium falciparum [2],15%
same,Inhibition,HepG2,18%
Cc1cc(C(=O)CN2C(=O)NC3(CCOc4ccccc43)C2=O)c(C)n1Cc1ccc(F)cc1 (stereo not drawn),Inhibition,Plasmodium falciparum [1],95%
same,Inhibition,Plasmodium falciparum [2],84%
same,Inhibition,HepG2,1%
Nc1nc(N)c2cc(N(Cc3ccccc3)Cc3ccccc3)ccc2n1,Inhibition,Plasmodium falciparum [1],99%
same,Inhibition,Plasmodium falciparum [2],88%
same,Inhibition,HepG2,69%
O=C(Cc1ccccc1)NC1CCN(c2ccnc3cc(Cl)ccc23)C1.O=C(O)C(F)(F)F (stereo not drawn),Inhibition,Plasmodium falciparum [1],100%
same,Inhibition,Plasmodium falciparum [2],78%
same,Inhibition,HepG2,6%
CCN(CCCN1CCCCC1)c1cc(C)nc(Nc2cccc3c2CCCC3)n1.O=C(O)C(F)(F)F,Inhibition,Plasmodium falciparum [1],92%
same,Inhibition,Plasmodium falciparum [2],46%
same,Inhibition,HepG2,60%
CCNc1cc(C(=O)N[C@@H](Cc2ccccc2)[C@H](O)CNC2(CC(C)C)CC2)cc(N2CCCCS2(=O)=O)c1.Cl,Inhibition,Plasmodium falciparum [1],87%
same,Inhibition,Plasmodium falciparum [2],29%
same,Inhibition,HepG2,0%
O=C(Nc1cccc(CN2CCCN(Cc3ccccc3)CC2)c1)c1ccc(-c2ccccc2)cc1.O=C(O)C(F)(F)F,Inhibition,Plasmodium falciparum [1],85%
same,Inhibition,Plasmodium falciparum [2],8%
same,Inhibition,HepG2,45%
O=C(Cc1cccc(Cl)c1)N1CCc2cc3nccc(N4CCN5CCC[C@H]5C4)c3cc21,Inhibition,Plasmodium falciparum [1],96%
same,Inhibition,Plasmodium falciparum [2],4%
same,Inhibition,HepG2,14%
COc1ccc(-c2cncc3ccc(C(=O)NCCCn4ccnc4)nc23)cc1,Inhibition,Plasmodium falciparum [1],95%
same,Inhibition,Plasmodium falciparum [2],99%
same,Inhibition,HepG2,28%
Cc1noc(C)c1-c1cccc(CNCc2ccc(-c3ccc(-c4nc5cc(F)ccc5[nH]4)cc3)cc2)c1.O=C(O)C(F)(F)F,Inhibition,Plasmodium falciparum [1],100%
same,Inhibition,Plasmodium falciparum [2],92%
same,Inhibition,HepG2,23%
O=C(O)C(F)(F)F.O=c1[nH]c2ccc(Nc3nccc(NCCc4ccccc4)n3)cc2[nH]1,Inhibition,Plasmodium falciparum [1],100%
same,Inhibition,Plasmodium falciparum [2],6%
same,Inhibition,HepG2,0%
Cc1cccc(C=NN=c2cc(C)[nH]c3ccc(F)cc23)n1,Inhibition,Plasmodium falciparum [1],95%
same,Inhibition,Plasmodium falciparum [2],45%
same,Inhibition,HepG2,1%
CCC(C)NS(=O)(=O)c1ccc2nc(Nc3ccc(C)c(Cl)c3)n(C3CCCCC3)c2c1 (stereo not drawn),Inhibition,Plasmodium falciparum [1],99%
same,Inhibition,Plasmodium falciparum [2],98%
same,Inhibition,HepG2,0%
O=C(O)C(F)(F)F.c1ccc(CCNCc2ccc(-c3ccc(CNc4ccc5ncccc5c4)cc3)cc2)cc1,Inhibition,Plasmodium falciparum [1],96%
same,Inhibition,Plasmodium falciparum [2],27%
same,Inhibition,HepG2,36%
